The values below come from article PMC11006913.

Holding throughout (assay): PBM; 200 nM protein, PBS
Conditions in all cases: dsDNA, one strand shown

The target in assay [1] is NKX2-5 (Homo sapiens, UniProt P52952 125-210, R139K).
The target in assay [2] is NKX2-5 (Homo sapiens, UniProt P52952 125-210).
Assay [3] deals with T1, NKX2-4 (Homo sapiens, UniProt Q9H2Z4 175-261, P217L).
T1 sequence: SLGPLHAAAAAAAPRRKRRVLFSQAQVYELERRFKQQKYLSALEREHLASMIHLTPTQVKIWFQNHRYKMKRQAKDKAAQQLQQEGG

In assay [4] the target is T2, NKX2-4 (Homo sapiens, UniProt Q9H2Z4 175-261, T231S).
T2 sequence: T1 sequence with L43P, T57S

Assay [5] concerns the target T3, NKX2-4 (Homo sapiens, UniProt Q9H2Z4 175-261).
T3 sequence: T1 sequence with L43P

A further assay deals with HOXB6 (Homo sapiens, UniProt P17509 132-218, K202E).
HOXB6, sequence (P17509 132-218 K202E): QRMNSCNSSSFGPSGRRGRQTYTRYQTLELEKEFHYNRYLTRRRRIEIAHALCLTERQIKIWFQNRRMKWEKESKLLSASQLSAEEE
Assay [6] has as its target T4, NKX2-4 (Homo sapiens, UniProt Q9H2Z4 175-261, R246Q).
T4 sequence: T1 sequence with L43P, R72Q

Assay [7] has as its target NKX3-2 (Homo sapiens, UniProt P78367 192-278, P234S).
The target of assay [8] is NKX3-2 (Homo sapiens, UniProt P78367 192-278).
NKX3-2 (Homo sapiens, UniProt P78367 192-278), sequence (P78367 192-278): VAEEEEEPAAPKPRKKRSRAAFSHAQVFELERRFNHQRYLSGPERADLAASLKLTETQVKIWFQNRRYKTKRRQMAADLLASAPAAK
Assay [9] deals with T5, NKX2-6 (Homo sapiens, UniProt A6NCS4 118-204, R150C).
T5 sequence: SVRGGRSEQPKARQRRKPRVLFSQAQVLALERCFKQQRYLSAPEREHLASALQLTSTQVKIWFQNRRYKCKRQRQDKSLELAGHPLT

The target in assay [10] is T6, NKX2-6 (Homo sapiens, UniProt A6NCS4 118-204).
T6 sequence: T5 sequence with C33R

Assay [11] has as its target T7, NKX2-6 (Homo sapiens, UniProt A6NCS4 118-204, F151L).
T7 sequence: T5 sequence with C33R, F34L

Assay [12] deals with HOXA2 (Homo sapiens, UniProt O43364 129-215, R185T).
HOXA2 (Homo sapiens, UniProt O43364 129-215, R185T), sequence (O43364 129-215 R185T): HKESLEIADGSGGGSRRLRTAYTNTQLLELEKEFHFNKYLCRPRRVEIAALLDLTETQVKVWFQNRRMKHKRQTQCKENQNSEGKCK
The target of assay [13] is HOXA2 (Homo sapiens, UniProt O43364 129-215, R185K).
HOXA2 (Homo sapiens, UniProt O43364 129-215, R185K), sequence (O43364 129-215 R185K): as the sequence (O43364 129-215 R185T) above, with T57K counted along it
For assay [14], the target named is HOXA2 (Homo sapiens, UniProt O43364 129-215, Y150S).
HOXA2 (Homo sapiens, UniProt O43364 129-215, Y150S), sequence (O43364 129-215 Y150S): as the sequence (O43364 129-215 R185T) above, with Y22S, T57R counted along it
The target in assay [15] is HOXA2 (Homo sapiens, UniProt O43364 129-215).
HOXA2 (Homo sapiens, UniProt O43364 129-215), sequence (O43364 129-215): as the sequence (O43364 129-215 R185T) above, with T57R counted along it
Assay [16] deals with T8, VENTX (Homo sapiens, UniProt O95231 78-163, R121Q).
T8 sequence: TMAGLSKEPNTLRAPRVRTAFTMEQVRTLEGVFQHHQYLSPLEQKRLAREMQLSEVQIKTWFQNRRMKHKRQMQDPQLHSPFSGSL

Assay [17] concerns the target T9, VENTX (Homo sapiens, UniProt O95231 78-163).
T9 sequence: T8 sequence with Q44R

Assay [18] concerns the target T10, VENTX (Homo sapiens, UniProt O95231 78-163, Y115F).
T10 sequence: T8 sequence with Y38F, Q44R

Substitutions are numbered along the chain they refer to.

NKX2-5 (Homo sapiens, UniProt P52952 125-210, R139K), sequence (P52952 125-210 R139K): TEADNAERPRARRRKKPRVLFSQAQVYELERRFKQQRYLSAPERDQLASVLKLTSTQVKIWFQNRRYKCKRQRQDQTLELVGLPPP
NKX2-5 (Homo sapiens, UniProt P52952 125-210), sequence (P52952 125-210): as the sequence (P52952 125-210 R139K) above, with K15R counted along it
NKX3-2 (Homo sapiens, UniProt P78367 192-278, P234S), sequence (P78367 192-278 P234S): as the sequence (P78367 192-278) above, with P43S counted along it

CCGCGTCG: the binding signal with NKX2-5 [1] was 9.03 upbm affinity estimate (log intensity, higher = more binding, comparable within an allelic series); with NKX2-5 [2], 8.95 upbm affinity estimate (log intensity, higher = more binding, comparable within an allelic series).

Turning to CCGGAGCC, the binding signal is 8.82 upbm affinity estimate (log intensity, higher = more binding, comparable within an allelic series) with NKX2-5 [1]; 9.74 upbm affinity estimate (log intensity, higher = more binding, comparable within an allelic series) with NKX2-4 [3]; 9.52 upbm affinity estimate (log intensity, higher = more binding, comparable within an allelic series) with NKX2-4 [4]; 9.71 upbm affinity estimate (log intensity, higher = more binding, comparable within an allelic series) with NKX2-4 [5]; 8.96 upbm affinity estimate (log intensity, higher = more binding, comparable within an allelic series) with HOXB6; 9.5 upbm affinity estimate (log intensity, higher = more binding, comparable within an allelic series) with NKX2-4 [6]. For the same sequence, the binding signal in the assay with NKX3-2 [7] is 10.4 upbm affinity estimate (log intensity, higher = more binding, comparable within an allelic series); with NKX2-5 [2], 8.87 upbm affinity estimate (log intensity, higher = more binding, comparable within an allelic series); with NKX3-2 [8], 10.4 upbm affinity estimate (log intensity, higher = more binding, comparable within an allelic series).

For the sequence CTACTTAA, the binding signal with NKX2-5 [1] is 12.4 upbm affinity estimate (log intensity, higher = more binding, comparable within an allelic series); with NKX2-4 [3], 12.5 upbm affinity estimate (log intensity, higher = more binding, comparable within an allelic series); with NKX2-4 [4] it was 12.9 upbm affinity estimate (log intensity, higher = more binding, comparable within an allelic series); with NKX2-4 [5], 12.4 upbm affinity estimate (log intensity, higher = more binding, comparable within an allelic series); with NKX2-6 [9] it was 11.5 upbm affinity estimate (log intensity, higher = more binding, comparable within an allelic series); in the assay with NKX2-6 [10], 13.6 upbm affinity estimate (log intensity, higher = more binding, comparable within an allelic series). Moreover, the binding signal with NKX2-4 [6] was 13 upbm affinity estimate (log intensity, higher = more binding, comparable within an allelic series); in the assay with NKX2-6 [11], 10.6 upbm affinity estimate (log intensity, higher = more binding, comparable within an allelic series); with NKX2-5 [2], 12.3 upbm affinity estimate (log intensity, higher = more binding, comparable within an allelic series).

As to CTTAAGTA, the binding signal is 12.9 upbm affinity estimate (log intensity, higher = more binding, comparable within an allelic series) in the assay with NKX2-5 [1]; 12.6 upbm affinity estimate (log intensity, higher = more binding, comparable within an allelic series) with NKX2-4 [3]; 12.9 upbm affinity estimate (log intensity, higher = more binding, comparable within an allelic series) with NKX2-4 [4]; 12.5 upbm affinity estimate (log intensity, higher = more binding, comparable within an allelic series) in the assay with NKX2-4 [5]; 11.7 upbm affinity estimate (log intensity, higher = more binding, comparable within an allelic series) with NKX2-6 [9]; 13.7 upbm affinity estimate (log intensity, higher = more binding, comparable within an allelic series) in the assay with NKX2-6 [10]. Moreover, the binding signal with NKX2-4 [6] is 13.1 upbm affinity estimate (log intensity, higher = more binding, comparable within an allelic series); with NKX2-6 [11], 10.9 upbm affinity estimate (log intensity, higher = more binding, comparable within an allelic series); with NKX2-5 [2], 12.8 upbm affinity estimate (log intensity, higher = more binding, comparable within an allelic series).

Regarding ACGGCGGC, the binding signal with NKX2-5 [1] is 9 upbm affinity estimate (log intensity, higher = more binding, comparable within an allelic series); with HOXB6 it was 8.91 upbm affinity estimate (log intensity, higher = more binding, comparable within an allelic series); with NKX2-5 [2] it was 8.98 upbm affinity estimate (log intensity, higher = more binding, comparable within an allelic series).

Consider ACCCGGGC, for which the binding signal with NKX2-5 [1] was 8.96 upbm affinity estimate (log intensity, higher = more binding, comparable within an allelic series); with NKX2-5 [2], 8.92 upbm affinity estimate (log intensity, higher = more binding, comparable within an allelic series).

As for CTTCCGTC, the binding signal is 8.85 upbm affinity estimate (log intensity, higher = more binding, comparable within an allelic series) with NKX2-5 [1] and 8.77 upbm affinity estimate (log intensity, higher = more binding, comparable within an allelic series) in the assay with NKX2-5 [2].

In the case of CGCCCGAG, the binding signal was 8.73 upbm affinity estimate (log intensity, higher = more binding, comparable within an allelic series) with NKX2-5 [1] and 8.76 upbm affinity estimate (log intensity, higher = more binding, comparable within an allelic series) with NKX2-5 [2].

CCAGGCCG: the binding signal with NKX2-5 [1] was 8.83 upbm affinity estimate (log intensity, higher = more binding, comparable within an allelic series); in the assay with NKX2-4 [3], 9.57 upbm affinity estimate (log intensity, higher = more binding, comparable within an allelic series); in the assay with NKX2-4 [4] it was 9.57 upbm affinity estimate (log intensity, higher = more binding, comparable within an allelic series); with NKX2-4 [5] it was 9.56 upbm affinity estimate (log intensity, higher = more binding, comparable within an allelic series); with HOXA2 [12], 7.21 upbm affinity estimate (log intensity, higher = more binding, comparable within an allelic series); in the assay with HOXA2 [13], 10.2 upbm affinity estimate (log intensity, higher = more binding, comparable within an allelic series). The binding signal in the assay with NKX2-4 [6] was 9.57 upbm affinity estimate (log intensity, higher = more binding, comparable within an allelic series); in the assay with HOXA2 [14] it was 10.3 upbm affinity estimate (log intensity, higher = more binding, comparable within an allelic series); with HOXA2 [15] it was 7.17 upbm affinity estimate (log intensity, higher = more binding, comparable within an allelic series); with NKX2-5 [2] it was 8.78 upbm affinity estimate (log intensity, higher = more binding, comparable within an allelic series).

With CGAACGCC, the binding signal with NKX2-5 [1] was 8.62 upbm affinity estimate (log intensity, higher = more binding, comparable within an allelic series); with NKX2-5 [2], 8.69 upbm affinity estimate (log intensity, higher = more binding, comparable within an allelic series).

With CCGGCGCG, the binding signal was 8.28 upbm affinity estimate (log intensity, higher = more binding, comparable within an allelic series) with NKX2-5 [1] and 8.51 upbm affinity estimate (log intensity, higher = more binding, comparable within an allelic series) with NKX2-5 [2].

Regarding ATAAGTAC, the binding signal with NKX2-5 [1] is 12.9 upbm affinity estimate (log intensity, higher = more binding, comparable within an allelic series); with NKX2-4 [3], 12.6 upbm affinity estimate (log intensity, higher = more binding, comparable within an allelic series); in the assay with NKX2-4 [4], 13 upbm affinity estimate (log intensity, higher = more binding, comparable within an allelic series); with NKX2-4 [5], 12.5 upbm affinity estimate (log intensity, higher = more binding, comparable within an allelic series); in the assay with NKX2-6 [9] it was 12 upbm affinity estimate (log intensity, higher = more binding, comparable within an allelic series); in the assay with NKX2-6 [10] it was 13.6 upbm affinity estimate (log intensity, higher = more binding, comparable within an allelic series). In addition, the binding signal with NKX2-4 [6] is 13.1 upbm affinity estimate (log intensity, higher = more binding, comparable within an allelic series); in the assay with NKX2-6 [11], 10.9 upbm affinity estimate (log intensity, higher = more binding, comparable within an allelic series); with NKX3-2 [7], 12.5 upbm affinity estimate (log intensity, higher = more binding, comparable within an allelic series); with NKX2-5 [2], 12.7 upbm affinity estimate (log intensity, higher = more binding, comparable within an allelic series).

In the case of ATAAGTGC, the binding signal with NKX2-5 [1] was 13 upbm affinity estimate (log intensity, higher = more binding, comparable within an allelic series); in the assay with NKX2-4 [3], 12.7 upbm affinity estimate (log intensity, higher = more binding, comparable within an allelic series); with NKX2-4 [4] it was 13.1 upbm affinity estimate (log intensity, higher = more binding, comparable within an allelic series); with NKX2-4 [5] it was 12.6 upbm affinity estimate (log intensity, higher = more binding, comparable within an allelic series); with NKX2-6 [9] it was 12.2 upbm affinity estimate (log intensity, higher = more binding, comparable within an allelic series); with NKX2-6 [10], 13.8 upbm affinity estimate (log intensity, higher = more binding, comparable within an allelic series). For the same sequence, the binding signal was 13.3 upbm affinity estimate (log intensity, higher = more binding, comparable within an allelic series) in the assay with NKX2-4 [6]; 11.4 upbm affinity estimate (log intensity, higher = more binding, comparable within an allelic series) in the assay with NKX2-6 [11]; 12.9 upbm affinity estimate (log intensity, higher = more binding, comparable within an allelic series) with NKX3-2 [7]; 12.9 upbm affinity estimate (log intensity, higher = more binding, comparable within an allelic series) with NKX2-5 [2]; 13 upbm affinity estimate (log intensity, higher = more binding, comparable within an allelic series) with NKX3-2 [8].

For ATCAAGTG, the binding signal with NKX2-5 [1] is 12.8 upbm affinity estimate (log intensity, higher = more binding, comparable within an allelic series); with NKX2-4 [3], 12.6 upbm affinity estimate (log intensity, higher = more binding, comparable within an allelic series); with NKX2-4 [4], 13 upbm affinity estimate (log intensity, higher = more binding, comparable within an allelic series); with NKX2-4 [5], 12.4 upbm affinity estimate (log intensity, higher = more binding, comparable within an allelic series); with NKX2-6 [9] it was 12 upbm affinity estimate (log intensity, higher = more binding, comparable within an allelic series); in the assay with NKX2-6 [10], 13.7 upbm affinity estimate (log intensity, higher = more binding, comparable within an allelic series). For the same sequence, the binding signal with NKX2-4 [6] was 13.1 upbm affinity estimate (log intensity, higher = more binding, comparable within an allelic series); in the assay with NKX2-6 [11] it was 10.7 upbm affinity estimate (log intensity, higher = more binding, comparable within an allelic series); with NKX2-5 [2], 12.6 upbm affinity estimate (log intensity, higher = more binding, comparable within an allelic series).

Turning to ACCAGCTG, the binding signal with NKX2-5 [1] was 8.74 upbm affinity estimate (log intensity, higher = more binding, comparable within an allelic series); with VENTX [16], 7.92 upbm affinity estimate (log intensity, higher = more binding, comparable within an allelic series); with VENTX [17], 8.2 upbm affinity estimate (log intensity, higher = more binding, comparable within an allelic series); with VENTX [18], 8.14 upbm affinity estimate (log intensity, higher = more binding, comparable within an allelic series); in the assay with NKX2-5 [2], 9.02 upbm affinity estimate (log intensity, higher = more binding, comparable within an allelic series).
